Drawing on PubChem BioAssay (NCATS), this text covers Potency, activity and activity change, negative = inhibition for 14 molecules.

Where “and” joins values, the source holds several entries; their conditions need not be identical. Identical values can stand only once. Records with an inconclusive call do not appear. Calls of active or inactive are those of the source. The call rests on the fitted dose curve; in most records, active means well fitted curve in the direction sought with a large enough effect; inconclusive means small, poorly fitted or top-dose-only effect, or another doubt; inactive means no such curve, though single readings can be large; an effect the other way counts as inactive or inconclusive.

Assay [1] is described as follows: NCATS anti-infectives library activity on HEK293 viability as a counter-qHTS vs the C. elegans viability qHTS (AID 1745854).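 Further: HEK293 cells exposed to compounds for 24 hr before the viability read; on the % scale 0 is the no-effect control and ±100 the full control effect.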 The text has this:
Assay Development and Screening Technology Laboratory (ADST)
National Center for Advancing Translational Sciences (NCATS), Rockville, MD
National Institute of Health (NIH), Bethesda, Maryland
Caenorhabditis elegans has helped elucidate the evolutionarily conserved genetics underlying pathways and cellular processes implicated in human disease and may be ideally positioned to reveal novel pharmacological properties of exiting drugs. The organism's short life cycle and microscopic size is applicable to the technical requirements of high-throughput screening. Here a quantitative high-throughput screening (qHTS)-based forward chemical biology platform has been developed using C. elegans. 384-well microtiter plate laser scanning cytometry was used in the rapid detection and quantification of the fluorescent protein-encoded phenotype to score worm viability. In a proof-of-concept study, the pharmacological qHTS profile obtained from a library of 643 anti-infective compounds.
1. Inglese, J., Auld, D. S., Jadhav, A., Johnson, R. L., Simeonov, A., Yasgar, A., Zheng, W., and Austin, C. P. (2006) Quantitative high-throughput screening: A titration-based approach that efficiently identifies biological activities in large chemical libraries, P Natl Acad Sci USA 103, 11473-11478.
2. Auld, D. S., Johnson, R. L., Zhang, Y. Q., Veith, H., Jadhav, A., Yasgar, A., Simeonov, A., Zheng, W., Martinez, E. D., Westwick, J. K., Austin, C. P., and Inglese, J. (2006) Fluorescent protein-based cellular assays analyzed by laser-scanning microplate cytometry in 1536-well plate format, Method Enzymol 414, 566-589.
3. Zuck, P., Lao, Z., Skwish, S., Glickman, J. F., Yang, K., Burbaum, J., and Inglese, J. (1999) Ligand-receptor binding measured by laser-scanning imaging, Proc Natl Acad Sci U S A 96, 11122-11127.
PROTOCOL TABLE (as described by Inglese J, Shamu CE and Guy RK. 2007)
SEQUENCE No. (e.g., 1, 2, 3, etc.); […] (e.g., C. elegans, Compounds, Incubation, Read, etc.); VALUE and DESCRIPTION.
1. Compounds. Library compounds and digitonin control added at 25 nL per well to 7 assay ready 1536-well Greiner white/solid bottom high base, TC plates and two DMSO control plates, transferred by Echo acoustic dispenser.
2. Cells. Seed 1500 HEK293 per well in 6 uL into assay ready Greiner 1536-well plates.
3. Incubation. Incubate plated cells with compounds at 37C in 5% CO2, 95% RH for 24 hr.
4. Reagent. Add 4 uL of CellTiter-Glo reagent from Promega per well of Greiner 1536-well plates with BioRAPTR FRD.
5. Incubation. Incubate treated cells at room temperature for 10 min., protect from light.
6. Detector. CellTiter-Glo luminescence measured using CCD-based camera (Viewlux) with settings as follows: Exposure, 1 sec; Gain, High; Speed, Slow; Binning, 2X.
NOTES (numbers refer to Sequence numbers above; values are from representative experiments)
1. NIH Anti-Infectives library pre-dispensed into 7 assay ready 1536-well Greiner white/solid bottom high base, TC plates with Echo 555 acoustic dispenser. Most compounds dispensed at 10 mM high concentration and plated in 7-pt 1:5 inter-plate titration at 25 nl / well for a final assay concentration range of 41.7 uM - 2.7 nM. Two 1536-well Greiner assay plates of DMSO plated as screening controls to be read at the beginning and the end of the screen. Controls included DMSO vehicle control added at 25 nl/well to each well of column 1 and […] (83.3 uM final assay concentration), and Digitonin titrated 1:2 at 25 nl/ well to column 4 in duplicate for a final assay concentration range of 83.3 uM - 2.5 nM.
2. HEK293 cells grown for 48 hr in one T175 culture flask in DMEM high glucose media supplemented with 10% FBS and 1% Pen/Strep antibiotic. Cells trypsinized and diluted in 10 ml supplemented media, strained through 40 µm cell strainer, and diluted to a total volume of 40 ml with supplemented media. […]
A general note: Quantitative high-throughput screening tests each substance at several concentrations.

Assay [2] is described as follows: Primary qHTS for inhibitors of nuclear receptor binding SET domain protein 2 (NSD2) in an RCH-ACV wild type WT cells (2C) (AID 1645877). Further: nearly all actives have a fitted effect of over 70% in size. Further: potency means the concentration at half of the fitted maximal effect.
In assay [3] the target is Rap guanine nucleotide exchange factor 3 (Homo sapiens) (UniProt O95398). In words: Confirmatory qHTS for antagonist of cAMP-regulated guanine nucleotide exchange factor 3 (EPAC1) (AID 1645880). Further: nearly all actives have a fitted effect of over 55% in size. Further: potency means the concentration at half of the fitted maximal effect. An outline of the steps: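 Nucleotide exchange uses 100 nM EPAC1, 250 nM RAP1B-BODIPY-GDP and 50 uM GDP, with compounds in a concentration-titration series. After 5 min at room temperature, fluorescence (480 nm ex/540 nm em) is read every 5 min for 30 min. Data are normalized to control ATA and DMSO.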

Assay [4] has the same target. In words: Confirmatory qHTS for agonist of cAMP-regulated guanine nucleotide exchange factor 3 (EPAC1) (AID 1645881).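 Further: EPAC1 catalysed release of BODIPY-GDP from Rap1B seen as fluorescence loss; 100% = effect of cAMP agonist control; nearly all actives have a fitted effect of over 75% in size.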
For assay [5], the target named is Rap guanine nucleotide exchange factor 4 (Homo sapiens) (UniProt Q8WZA2). In words: Confirmatory qHTS for agonist of cAMP-regulated guanine nucleotide exchange factor 4 (EPAC2) (AID 1645884).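 Further: nucleotide exchange releases bodipy-GDP from Rap1 and this lowers its fluorescence; on the % scale 0 is the no-effect control and ±100 the full control effect; nearly all actives have a fitted effect of over 65% in size.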
For assay [6] the target is unchanged. In words: Confirmatory qHTS for antagonist of cAMP-regulated guanine nucleotide exchange factor 4 (EPAC2) (AID 1645885). Further: nearly all actives have a fitted effect of over 25% in size. Further: potency means the concentration at half of the fitted maximal effect. On activity change, negative = inhibition: on the % scale 0 is the no-effect control and ±100 the full control effect.
Assay [7] has as its target Catechol O-methyltransferase (Homo sapiens) (UniProt P21964). In words: Confirmatory Screen for Target Class Profiling of Small Molecule Inhibitors of Methyltransferases (AID 1745852). On activity change, negative = inhibition: on the % scale 0 is the no-effect control and ±100 the full control effect. The following applies: MTase-Glo luminescence, SAH detection, recombinant enzyme; measured here: COMT max response; stronger effect = lower value.
Assay [8] addresses Guanidinoacetate N-methyltransferase (Homo sapiens) (UniProt Q14353). The assay is described as above. As to conditions: MTase-Glo luminescence, SAH detection, recombinant enzyme; at 57.3 µM (top of the series).
Assay [9] addresses Nicotinamide N-methyltransferase (Homo sapiens) (UniProt P40261). The assay is described as above. As to conditions: MTase-Glo luminescence, SAH detection, recombinant enzyme; measured here: NNMT max response; stronger effect = lower value.
Assay [10] deals with Phenylethanolamine N-methyltransferase (Homo sapiens) (UniProt P11086). The assay is described as above. The following applies: MTase-Glo luminescence, SAH detection, recombinant enzyme; measured here: PNMT max response; stronger effect = lower value.
Chain of Phenylethanolamine N-methyltransferase (Homo sapiens) (P11086 whole entry, looked up): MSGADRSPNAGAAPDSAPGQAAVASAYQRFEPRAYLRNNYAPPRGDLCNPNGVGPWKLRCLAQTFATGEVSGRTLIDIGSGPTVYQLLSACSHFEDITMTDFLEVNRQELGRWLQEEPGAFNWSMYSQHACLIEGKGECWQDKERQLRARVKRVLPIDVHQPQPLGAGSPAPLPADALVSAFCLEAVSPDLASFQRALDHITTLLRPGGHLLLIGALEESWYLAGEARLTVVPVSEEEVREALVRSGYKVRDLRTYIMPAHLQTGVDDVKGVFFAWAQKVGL

Chain of Rap guanine nucleotide exchange factor 4 (Homo sapiens) (Q8WZA2 whole entry, looked up): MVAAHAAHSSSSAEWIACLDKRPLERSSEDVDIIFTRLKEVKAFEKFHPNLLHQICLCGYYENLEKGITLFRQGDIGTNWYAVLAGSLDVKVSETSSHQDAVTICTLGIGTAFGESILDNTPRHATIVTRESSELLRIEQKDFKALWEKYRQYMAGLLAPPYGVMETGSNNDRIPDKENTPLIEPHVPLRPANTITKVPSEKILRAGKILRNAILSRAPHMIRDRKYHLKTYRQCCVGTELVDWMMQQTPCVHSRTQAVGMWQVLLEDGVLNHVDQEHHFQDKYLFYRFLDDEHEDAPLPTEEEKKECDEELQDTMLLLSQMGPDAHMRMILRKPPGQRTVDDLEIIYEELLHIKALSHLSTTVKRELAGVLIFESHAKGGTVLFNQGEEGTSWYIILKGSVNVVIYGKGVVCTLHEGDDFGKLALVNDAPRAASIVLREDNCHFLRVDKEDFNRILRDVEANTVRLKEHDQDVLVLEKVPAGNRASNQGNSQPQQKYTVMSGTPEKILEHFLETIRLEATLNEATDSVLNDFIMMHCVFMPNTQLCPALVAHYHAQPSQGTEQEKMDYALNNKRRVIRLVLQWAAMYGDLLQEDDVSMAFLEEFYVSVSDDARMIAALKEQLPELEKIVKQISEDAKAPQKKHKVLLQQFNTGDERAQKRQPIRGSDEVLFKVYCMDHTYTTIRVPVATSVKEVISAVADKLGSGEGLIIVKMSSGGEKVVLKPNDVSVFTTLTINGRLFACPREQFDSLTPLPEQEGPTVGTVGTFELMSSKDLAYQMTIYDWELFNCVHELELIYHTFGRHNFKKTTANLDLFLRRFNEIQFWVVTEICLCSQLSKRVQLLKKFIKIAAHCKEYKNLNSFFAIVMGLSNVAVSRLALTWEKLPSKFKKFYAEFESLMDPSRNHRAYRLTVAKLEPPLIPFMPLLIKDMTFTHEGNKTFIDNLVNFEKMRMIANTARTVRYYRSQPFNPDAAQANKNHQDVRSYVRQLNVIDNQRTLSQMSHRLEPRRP
Chain of Rap guanine nucleotide exchange factor 3 (Homo sapiens) (O95398 whole entry, looked up): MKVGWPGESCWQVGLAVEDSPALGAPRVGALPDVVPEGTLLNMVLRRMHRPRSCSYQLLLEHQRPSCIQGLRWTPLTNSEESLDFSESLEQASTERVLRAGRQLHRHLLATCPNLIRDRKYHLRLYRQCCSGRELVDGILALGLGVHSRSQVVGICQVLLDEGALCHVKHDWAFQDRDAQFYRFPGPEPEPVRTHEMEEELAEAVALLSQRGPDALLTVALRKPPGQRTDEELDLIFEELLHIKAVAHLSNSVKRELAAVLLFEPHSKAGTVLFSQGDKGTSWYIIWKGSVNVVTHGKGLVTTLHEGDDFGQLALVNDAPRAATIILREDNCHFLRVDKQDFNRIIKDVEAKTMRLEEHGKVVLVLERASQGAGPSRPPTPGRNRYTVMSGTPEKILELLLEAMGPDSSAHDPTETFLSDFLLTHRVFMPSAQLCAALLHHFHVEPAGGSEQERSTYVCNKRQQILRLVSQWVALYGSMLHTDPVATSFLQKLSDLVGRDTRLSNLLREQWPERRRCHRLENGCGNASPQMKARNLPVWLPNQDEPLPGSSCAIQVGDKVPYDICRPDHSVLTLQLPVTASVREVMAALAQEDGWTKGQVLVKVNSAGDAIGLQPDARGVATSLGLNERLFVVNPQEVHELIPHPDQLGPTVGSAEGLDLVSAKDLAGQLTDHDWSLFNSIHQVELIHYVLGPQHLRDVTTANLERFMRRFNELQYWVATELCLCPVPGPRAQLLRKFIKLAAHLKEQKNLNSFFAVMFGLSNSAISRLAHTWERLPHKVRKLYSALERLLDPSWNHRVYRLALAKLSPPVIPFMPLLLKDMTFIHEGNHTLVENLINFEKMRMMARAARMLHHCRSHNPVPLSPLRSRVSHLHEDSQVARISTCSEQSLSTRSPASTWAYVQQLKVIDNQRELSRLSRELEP
Chain of Nicotinamide N-methyltransferase (Homo sapiens) (P40261 whole entry, looked up): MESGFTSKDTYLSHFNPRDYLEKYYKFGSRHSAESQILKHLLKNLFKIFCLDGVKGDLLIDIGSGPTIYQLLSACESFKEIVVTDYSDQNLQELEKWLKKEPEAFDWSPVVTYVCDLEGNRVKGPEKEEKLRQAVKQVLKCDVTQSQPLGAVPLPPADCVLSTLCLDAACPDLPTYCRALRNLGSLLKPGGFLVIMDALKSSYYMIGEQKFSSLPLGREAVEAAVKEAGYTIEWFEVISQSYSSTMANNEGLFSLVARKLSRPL
Chain of Catechol O-methyltransferase (Homo sapiens) (P21964 whole entry, looked up): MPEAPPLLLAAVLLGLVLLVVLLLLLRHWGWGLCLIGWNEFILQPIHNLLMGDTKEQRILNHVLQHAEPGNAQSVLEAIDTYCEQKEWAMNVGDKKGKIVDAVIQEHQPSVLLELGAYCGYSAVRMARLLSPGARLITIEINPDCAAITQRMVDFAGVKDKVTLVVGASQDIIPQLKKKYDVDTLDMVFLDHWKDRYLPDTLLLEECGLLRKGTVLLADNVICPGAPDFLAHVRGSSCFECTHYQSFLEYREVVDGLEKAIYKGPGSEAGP

With `Clc1ccc2c(c1)N=C(N1CCNCC1)c1ccccc1N2`, the Potency entry in [1] is “inactive”.
For `CCCCCCCC(=O)[O-].CCCCCCCC(=O)[O-].[Zn+2]`, the Potency entry in [2] was “inactive”.
The same measure, in the same setting: the figure for `CN(C)CCOC(c1ccccc1)c1ccc(Br)cc1` (centres undefined) is 23.7 µM (active).
On to `CC(C)(c1ccc(O)cc1)c1ccc(O)cc1`, for which the Potency entry in assay [3], in [4] and in assay [5] was “inactive” throughout. The Potency in assay [6] is 80.4 µM (active).
Regarding `OCCc1ccccc1`, the Potency entry in [2] and in assay [1] was “inactive” in each case.
`CC(=O)N[C@@H](CCC(N)=O)C(=O)O`: the Potency entry in [2] is “inactive”.
For the molecule `O=[N+]([O-])c1ccc(O)c2ncccc12`, in assay [2], the Potency was 841 nM (active) and 6.61 µM (active).
The same measure, in the same setting: the entry for `CCCCOC(=O)CCCCCCCCC(=O)OCCCC` is “inactive”.
For the molecule `C[C@@H](O[C@H]1OCCN(Cc2n[nH]c(=O)[nH]2)[C@H]1c1ccc(F)cc1)c1cc(C(F)(F)F)cc(C(F)(F)F)c1`, in assay [1], the Potency entry is “inactive”.
As for `Nc1c(NC/C=C\COc2cc(CN3CCCCC3)ccn2)c(=O)c1=O`, the Potency result in [2] was “inactive”. In addition, the activity in assay [7] was -6.1%; in assay [9] it was -13.9%; in assay [10], -8.61%. The activity change, negative = inhibition in assay [8] amounted to 2.26%.
On to `Cc1cc(CCCOc2c(C)cc(-c3noc(C(F)(F)F)n3)cc2C)on1`, for which the Potency entry in assay [1] is “inactive”.
`CCC(=O)O[C@H]1[C@H](O[C@@H]2[C@@H](C)[C@H](O[C@H]3C[C@@](C)(OC)[C@@H](O)[C@H](C)O3)[C@@H](C)C(=O)O[C@H](CC)[C@@](C)(O)[C@H](O)[C@@H](C)C(=O)[C@H](C)C[C@@]2(C)O)O[C@H](C)C[C@@H]1N(C)C`: the Potency result in assay [2], in assay [4] and in [5] was “inactive” throughout. Further, the Potency in assay [3] was 12.5 µM (active); in assay [6], 17.5 µM (active).
Regarding `CCN(CC)CC(=O)Nc1c(C)cccc1C(=O)OC`, the Potency result in assay [2] was “inactive”.
Take `Nc1cccc2c(N)cccc12`: the Potency in assay [2] is 3.86 µM (active). For the same molecule, the Potency entry in assay [3], in [4] and in assay [6] was “inactive” in each case.
